# Data from PubChem BioAssay (NCATS).
# Inconclusive results are not listed. Where a call stands in place of a potency, no number is given. Unmarked numbers belong to inactive results. Active and inactive are the calls of the source. The call rests on the fitted dose curve; in most records, active means well fitted curve in the direction sought with a large enough effect; inconclusive means small, poorly fitted or top-dose-only effect, or another doubt; inactive means no such curve, though single readings can be large; an effect the other way counts as inactive or inconclusive.
# Tested on: Tov112D
# Assay: Primary qHTS to identify gynecologic anti-cancer compounds using libraries of approved drugs and bioactive compounds (AID 1345084); further: nearly all actives have a fitted effect of over 55% in size
# Conditions: Gynecologic cancer cell panel viability, ATPlite luminescence, 48 h; series mostly up to 57.5 µM
# Method in brief: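 48 h compound exposure at 37 C, 5% CO2; five-point qHTS. ATPlite luminescence readout of cell ATP.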
row,SMILES,Potency
1,Cc1c(N)cccc1C(F)(F)F,inactive
2,O=C(O)CCC(=O)OC[C@@H](NC(=O)C(Cl)Cl)[C@H](O)c1ccc([N+](=O)[O-])cc1,inactive
3,O=C(COCCOCCOCC(=O)Nc1c(I)cc(I)c(C(=O)O)c1I)Nc1c(I)cc(I)c(C(=O)O)c1I,inactive
4,CC(=O)[C@@]1(O)CC[C@H]2[C@@H]3C[C@H](C)C4=CC(=O)CC[C@]4(C)[C@H]3CC[C@@]21C,inactive
5,CCN(CC)CC(=O)OCC(=O)[C@@]1(O)CC[C@H]2[C@@H]3CCC4=CC(=O)CC[C@]4(C)[C@H]3[C@@H](O)C[C@@]21C,inactive
6,C[C@@]12CCC[C@H]1[C@@H]1CC[C@H]3C[C@@H](O)CC[C@]3(C)[C@H]1CC2,inactive
7,CCCCC(CC)COC(=O)c1ccccc1C(=O)O (stereo unspecified),inactive
8,N=C(N)c1ccc(OCCCOc2ccc(C(=N)N)cc2)cc1,inactive
9,CC(C)(C)CC(=O)OCC(=O)[C@@]1(O)CC[C@H]2[C@@H]3CCC4=CC(=O)C=C[C@]4(C)[C@H]3[C@@H](O)C[C@@]21C,inactive
10,CN=C(N)NC(=O)Nc1c(C)cccc1C,inactive
11,CO[C@@H]1[C@@H](O[C@@H]2O[C@H](C)[C@@H](O[C@H]3C[C@@](C)(O)[C@@H](O)[C@H](C)O3)[C@H](N(C)C)[C@H]2O)[C@@H](CC=O)C[C@@H](C)[C@@H](O[C@@H]2CC[C@H](N(C)C)[C@@H](C)O2)/C=C/C=C/C[C@@H](C)OC(=O)C[C@H]1OC(C)=O,inactive
12,CN(C)CCOC(c1ccccc1)c1ccc(Br)cc1 (stereo unspecified),inactive
13,O=C(CCCCC(=O)Nc1c(I)cc(I)c(C(=O)O)c1I)Nc1c(I)cc(I)c(C(=O)O)c1I,inactive
14,OC[C@]1(O)OC[C@@H](O)[C@H](O)[C@@H]1O,inactive
15,CN1CCC(=C2c3ccccc3CCc3cccnc32)CC1,inactive
16,CN1Cc2cc(C(=O)N3CCC(C4CCNCC4)CC3)ccc2NC(CC(=O)O)C1=O (stereo unspecified),inactive
17,Nc1c(I)cc(I)c(C(=O)N(CCC(=O)O)c2ccccc2)c1I,inactive
18,Cc1ccccc1N1CCN(CCc2nnc3n2CCCC3)CC1,inactive

row,SMILES,Potency
1,O=C(NO)c1ccccc1,inactive
2,Cc1ccc2ccc(Cl)cc2n1,inactive
3,Cc1ncc(CO)c(CO)c1O,inactive
4,O=C1CC2(CCCC2)CC(=O)N1CCNCC1COc2ccccc2O1 (stereo unspecified),inactive
5,CC(=O)OCC[N+](C)(C)C,inactive
6,Oc1ccccc1,inactive
7,c1ccc(C(O[C@H]2CCCN(CCc3ccc4c(c3)OCO4)C2)c2ccccc2)cc1,inactive
8,CCCCC(=O)OCC(=O)[C@H]1[C@H](C)C[C@H]2[C@@H]3C[C@H](F)C4=CC(=O)C=C[C@]4(C)[C@@]3(F)[C@@H](O)C[C@@]21C,inactive
9,O=C(OCC(O)CO)c1ccccc1Nc1ccnc2c(C(F)(F)F)cccc12 (stereo unspecified),inactive
10,CN1C(CSCC(F)(F)F)Nc2cc(Cl)c(S(N)(=O)=O)cc2S1(=O)=O (stereo unspecified),inactive
11,COc1cc(C=O)ccc1O,inactive
12,O=C(O)/C=C(\CC(=O)O)C(=O)O,inactive
13,O=C(CCCCCCCCC#CI)Oc1ccccc1,inactive
14,NC(=O)COCCN1CCN(C(c2ccccc2)c2ccc(Cl)cc2)CC1 (stereo unspecified),inactive
15,COC(=O)C1=C(C)NC(COC(N)=O)=C(C(=O)OC(C)C)C1c1cccc(Cl)c1Cl (stereo unspecified),inactive
16,CC(=O)OCC(=O)[C@@]1(O)[C@H](OC(C)=O)C[C@H]2[C@@H]3CCC4=CC(=O)C=C[C@]4(C)[C@@]3(F)[C@@H](O)C[C@@]21C,inactive
17,O=C(c1ccccc1)c1ccccc1,inactive
18,C[C@H]1C[C@@H]2[C@H]([C@@H](O)C[C@@]3(C)[C@H]2CC[C@]3(O)C(=O)CO)[C@@]2(C)C=CC(=O)C=C12,inactive

# Tested on: not listed separately
# Assay: Drug repurposing screens with cells derived from glioblastoma tumor samples (AID 1345199); further: nearly all actives have a fitted effect of over 40% in size
# Conditions: GBM patient neurospheres viability, ATP luminescence, 48 h; at 45.9 µM (top of the series); tumour line B
# Method in brief: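 Primary testing used CD133+ neurospheres from four GBM patients, seven concentrations, 48 h exposure and ATP-based viability; confirmation added three slower-growing patient lines.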
row,SMILES,"activity, negative = cell killing [%]"
1,NCC(=O)O,10.4
2,O=C(O)CCC(=O)OC[C@@H](NC(=O)C(Cl)Cl)[C@H](O)c1ccc([N+](=O)[O-])cc1,-13.2
3,O=C(COCCOCCOCC(=O)Nc1c(I)cc(I)c(C(=O)O)c1I)Nc1c(I)cc(I)c(C(=O)O)c1I,-4.03
4,CC(=O)[C@@]1(O)CC[C@H]2[C@@H]3C[C@H](C)C4=CC(=O)CC[C@]4(C)[C@H]3CC[C@@]21C,-5.63
5,C[C@@]12CCC[C@H]1[C@@H]1CC[C@H]3C[C@@H](O)CC[C@]3(C)[C@H]1CC2,-21.2
6,OC[C@]1(O)OC[C@@H](O)[C@H](O)[C@@H]1O,6.45
7,Cc1ccccc1N1CCN(CCc2nnc3n2CCCC3)CC1,-2
8,Cc1ncc(CO)c(CO)c1O,0.285
9,Oc1ccccc1,8.9
10,c1ccc(C(O[C@H]2CCCN(CCc3ccc4c(c3)OCO4)C2)c2ccccc2)cc1,-23.2
11,CCCCC(=O)OCC(=O)[C@H]1[C@H](C)C[C@H]2[C@@H]3C[C@H](F)C4=CC(=O)C=C[C@]4(C)[C@@]3(F)[C@@H](O)C[C@@]21C,-0.839
12,CN1C(CSCC(F)(F)F)Nc2cc(Cl)c(S(N)(=O)=O)cc2S1(=O)=O (stereo unspecified),-3.33
13,COc1cc(C=O)ccc1O,-12.2
14,NC(=O)COCCN1CCN(C(c2ccccc2)c2ccc(Cl)cc2)CC1 (stereo unspecified),-14
15,COC(=O)C1=C(C)NC(COC(N)=O)=C(C(=O)OC(C)C)C1c1cccc(Cl)c1Cl (stereo unspecified),0.976
